Test results taken from the supplement of paper PMC6089552.
Screen size: about 3,200 compounds; about 300 (9.4%) showed activity. The full list was thinned out, with actives kept by preference.

Test system: A673/TR/shEF
Experiment: cell viability (LOESS-normalised, relative to median of negative controls) (log2 ratio); higher = more viable cells (less compound effect), active = hit call of the paper (over 3 MAD below the median)
Settings: treatment time: 72 h
Summary of the method: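 Viability of A673/TR/shEF Ewing sarcoma cells was determined by CellTiter-Glo luminescence. The cells, at 1,500 per well in 384-well plates, were grown with or without doxycycline from 24 h before compound addition to switch on EWS-FLI1 shRNA knockdown, then exposed for three days to library compounds at two or more concentrations or to DMSO controls. Signals were LOESS-corrected plate by plate, normalised to the negative-control median and log2-transformed.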

[1] = 0.25 µM, library screen: screen1, EWS-FLI1 expression: high (no doxycycline)
[2] = 0.25 µM, library screen: screen1, EWS-FLI1 expression: low (doxycycline-induced shRNA knockdown)
[3] = 2.5 µM, library screen: screen1, EWS-FLI1 expression: high (no doxycycline)
[4] = 2.5 µM, library screen: screen1, EWS-FLI1 expression: low (doxycycline-induced shRNA knockdown)
[5] = 0.025 µM, library screen: screen1, EWS-FLI1 expression: high (no doxycycline)
[6] = 0.025 µM, library screen: screen1, EWS-FLI1 expression: low (doxycycline-induced shRNA knockdown)
[7] = 0.25 µM, library screen: screen2, EWS-FLI1 expression: high (no doxycycline)
[8] = 0.25 µM, library screen: screen2, EWS-FLI1 expression: low (doxycycline-induced shRNA knockdown)
[9] = 2.5 µM, library screen: screen2, EWS-FLI1 expression: high (no doxycycline)
[10] = 2.5 µM, library screen: screen2, EWS-FLI1 expression: low (doxycycline-induced shRNA knockdown)
[11] = 25 µM, library screen: screen1, EWS-FLI1 expression: high (no doxycycline)
[12] = 25 µM, library screen: screen1, EWS-FLI1 expression: low (doxycycline-induced shRNA knockdown)
[13] = 0.103 µM, library screen: screen3, EWS-FLI1 expression: high (no doxycycline)
[14] = 0.103 µM, library screen: screen3, EWS-FLI1 expression: low (doxycycline-induced shRNA knockdown)
[15] = 0.308 µM, library screen: screen3, EWS-FLI1 expression: high (no doxycycline)
[16] = 0.308 µM, library screen: screen3, EWS-FLI1 expression: low (doxycycline-induced shRNA knockdown)
[17] = 0.926 µM, library screen: screen3, EWS-FLI1 expression: high (no doxycycline)
[18] = 0.926 µM, library screen: screen3, EWS-FLI1 expression: low (doxycycline-induced shRNA knockdown)
[19] = 2.8 µM, library screen: screen3, EWS-FLI1 expression: high (no doxycycline)
[20] = 2.8 µM, library screen: screen3, EWS-FLI1 expression: low (doxycycline-induced shRNA knockdown)
[21] = 8.3 µM, library screen: screen3, EWS-FLI1 expression: high (no doxycycline)
[22] = 8.3 µM, library screen: screen3, EWS-FLI1 expression: low (doxycycline-induced shRNA knockdown)
[23] = 25 µM, library screen: screen3, EWS-FLI1 expression: high (no doxycycline)
[24] = 25 µM, library screen: screen3, EWS-FLI1 expression: low (doxycycline-induced shRNA knockdown)

Measured: cell viability (log2)

COc1cc2c3cc1Oc1c(OC)c(OC)cc4c1C(Cc1ccc(O)c(c1)Oc1ccc(cc1)CC3N(C)CC2)N(C)CC4 (stereo not drawn)
inactive: [1] 0.135 | [2] 0.0489 | [3] 0.126 | [4] -0.0746

CSCCC(N)C(=O)NC(CC(C)C)C(=O)NC(Cc1ccccc1)C(=O)O (stereo not drawn)
inactive: [1] 0.145 | [2] -0.00633 | [3] 0.123 | [4] 0.0328

O=c1cc(-c2ccccc2)oc2c(O)c(O)ccc12
inactive: [1] 0.189 | [2] -0.0108 | [3] 0.128 | [4] 0.0489

O=c1cc(N2CCOCC2)oc2c(-c3ccccc3)cccc12
inactive: [5] 0.213 | [6] 0.0453 | [1] 0.204 | [2] 0.0333 | [7] 0.135 | [8] 0.11 | [4] 0.0932 | [9] 0.15 | [10] 0.0123
active: [3] -0.134 | [11] -0.489 | [12] -0.462

O=c1cc(-c2cccc3c2Sc2ccccc2S3)oc(N2CCOCC2)c1
inactive: [13] 0.00625 | [14] 0.00883 | [15] -0.0309 | [16] 0.0146 | [17] 0.0133 | [18] 0.00404 | [19] 0.0162 | [20] 0.0289 | [21] -0.0501 | [22] 0.00607 | [23] 0.0363 | [24] -0.0432

CC(C)CCC[C@@H](C)[C@H]1CC[C@H]2[C@@H]3CC[C@@H]4C[C@H](O)CC[C@]4(C)[C@H]3CC[C@]12C
inactive: [1] 0.108 | [2] 0.0181 | [3] 0.105 | [4] 0.0609

CC1CCC2(OC1)OC1CC3C4CCC5C[C@@H](O)CCC5(C)C4=CCC3(C)C1[C@@H]2C (stereo partly drawn)
inactive: [1] 0.0912 | [2] 0.0387 | [3] 0.0505 | [4] 0.0779

CCCCCCCCCCCCCCCC(=O)NCC(COP(=O)([O-])OCC[N+](C)(C)C)OC (stereo not drawn)
inactive: [7] 0.14 | [8] 0.124 | [9] 0.166 | [10] 0.0176

CCC(=O)c1ccc2c(c1)N(CC(C)N(C)C)c1ccccc1S2 (stereo not drawn)
inactive: [1] 0.0889 | [2] 0.155 | [3] 0.168 | [4] 0.297

Cn1cnc([N+](=O)[O-])c1Sc1ncnc2nc[nH]c12
active: 25 µM, library screen: screen2, EWS-FLI1 expression: high (no doxycycline) -0.337
inactive: 0.025 µM, library screen: screen2, EWS-FLI1 expression: high (no doxycycline) 0.138 | 0.025 µM, library screen: screen2, EWS-FLI1 expression: low (doxycycline-induced shRNA knockdown) 0.0997 | [1] 0.0615 | [2] 0.0765 | [7] 0.159 | [8] 0.0607 | [3] -0.0254 | [4] 0.161 | [9] -0.0273 | [10] 0.0557 | 25 µM, library screen: screen2, EWS-FLI1 expression: low (doxycycline-induced shRNA knockdown) 0.03

COc1cc(OC)c(C2NC(=S)NC(C)=C2C(=O)Nc2cccc(Cl)c2)cc1OC (stereo not drawn)
inactive: [1] 0.0501 | [2] 0.0639 | [3] 0.0887 | [4] 0.0905

NS(=O)(=O)c1ccc(-c2ccc(/C=C3/SC(=S)N(C4CCCCC4)C3=O)o2)cc1
inactive: [1] 0.109 | [2] 0.0623 | [3] 0.167 | [4] -0.0331

CC(=O)O[C@@]12CO[C@@H]1C[C@H](O)[C@@]1(C)C(=O)[C@H](O)C3=C(C)[C@@H](OC(=O)[C@H](O)[C@@H](NC(=O)OC(C)(C)C)c4ccccc4)C[C@@](O)([C@@H](OC(=O)c4ccccc4)[C@H]21)C3(C)C
active: [13] -2.68 | [14] -0.934 | [15] -2.8 | [16] -1.01 | [17] -2.92 | [18] -1.04 | [19] -2.83 | [20] -1.04 | [21] -2.98 | [22] -1.06 | [23] -2.84 | [24] -1.01

CC(=O)O[C@H]1C(=O)[C@@]2(C)[C@H]([C@H](OC(=O)c3ccccc3)[C@]3(O)C[C@H](OC(=O)[C@H](O)[C@@H](NC(=O)c4ccccc4)c4ccccc4)C(C)=C1C3(C)C)[C@]1(OC(C)=O)CO[C@@H]1C[C@@H]2O
active: [13] -2.57 | [14] -0.853 | [1] -3.63 | [2] -1.46 | [7] -2.49 | [8] -0.868 | [15] -2.24 | [16] -0.787 | [17] -2.68 | [18] -0.947 | [3] -4.22 | [4] -1.51 | [9] -2.93 | [10] -1 | [19] -2.59 | [20] -1.11 | [21] -2.75 | [22] -1.03 | [23] -2.68 | [24] -1.1

[Na+].[Na+].[Na+].[O]=[V]([O-])([O-])[O-]
inactive: [13] 0.0642 | [14] 0.11 | [15] -0.00412 | [16] 0.0414 | [17] 0.0791 | [18] 0.0822 | [19] 0.0816 | [20] 0.153 | [21] 0.102 | [22] 0.022 | [23] 0.0273 | [24] 0.0301

O=C(Nc1ccncc1)c1cc(-c2ccccc2)nc2ccccc12
inactive: [1] 0.0994 | [2] 0.0756 | [3] 0.0606 | [4] -0.00485

COC(=O)C[C@H]1C(C)(C)C(OC)=C2CC3=C4CC(=O)O[C@@H](c5ccoc5)[C@]4(C)CCC3[C@@]1(C)C2=O (stereo partly drawn)
inactive: [1] 0.0817 | [2] 0.1 | [3] 0.101 | [4] 0.109

Nc1ncnc2c1nc(Br)n2C1OC2COP(=O)(O)OC2C1O (stereo not drawn)
inactive: [7] 0.279 | [8] 0.0361 | [9] 0.103 | [10] 0.0822

CC1=C(/C=C/C(C)=C/C=C/C(C)=C/C=C/C=C(C)/C=C/C=C(C)/C=C/[C@@]23O[C@]2(C)C[C@@H](O)CC3(C)C)C(C)(C)C[C@H](O)C1
inactive: [1] 0.0858 | [2] 0.0984 | [3] 0.143 | [4] 0.132

COc1ccc2c(c1)[C@@]1(C)CCC(=O)C[C@@H]1CC2
inactive: [1] 0.0574 | [2] 0.0238 | [3] 0.0895 | [4] 0.0859

CC(C)c1ccc2c(c1)CCC1C(C)(CN)CCCC21C (stereo not drawn)
inactive: [1] 0.0133 | [2] -0.0819 | [3] 0.122 | [4] 0.00337

Fc1cccc(CN(C2=NCCN2)c2c(Cl)cccc2Cl)c1
inactive: [7] 0.243 | [8] 0.118 | [9] 0.138 | [10] 0.0968

CC(=O)/C=C/C1C(C)(O)CCC2C(C)(C)CCCC21C (stereo not drawn)
inactive: [1] 0.0886 | [2] 0.136 | [3] 0.148 | [4] 0.139

Cc1nc(Nc2ncc(C(=O)Nc3c(C)cccc3Cl)s2)cc(N2CCN(CCO)CC2)n1
inactive: [13] -0.00181 | [14] -0.0394 | [15] -0.125 | [16] -0.364
active: [17] -0.395 | [18] -0.907 | [19] -0.393 | [20] -1.27 | [21] -0.457 | [22] -1.34 | [23] -0.706 | [24] -1.33

COc1cccc(C(=O)NCCN2CCN(c3ccc(Cl)cc3)CC2)c1
inactive: [7] 0.184 | [8] 0.2 | [9] 0.0849 | [10] 0.0867

O=C(O)c1cn(-c2ccccc2)nc1-c1ccc(F)cc1
inactive: [1] 0.0839 | [2] -0.00121 | [3] 0.0458 | [4] -0.135

CNCCNS(=O)(=O)c1cccc2cnccc12
inactive: [5] 0.0336 | [6] 0.0964 | [1] 0.0201 | [2] 0.0846 | [7] 0.191 | [8] 0.0995 | [3] -0.0144 | [4] 0.076 | [9] 0.114 | [10] 0.037 | [11] -0.0615 | [12] -0.521

NC(N)=NCCNS(=O)(=O)c1cccc2cnccc12
inactive: [5] 0.216 | [6] 0.0306 | [1] 0.259 | [2] 0.000334 | [7] 0.159 | [8] 0.0697 | [4] 0.117 | [9] 0.11 | [10] 0.0282 | [12] 0.0777
active: [3] -0.325 | [11] -0.105

NCCNS(=O)(=O)c1cccc2cnccc12
inactive: [5] 0.261 | [6] -0.0195 | [1] 0.263 | [2] -0.0436 | [7] 0.125 | [8] 0.144 | [4] 0.0153 | [9] 0.077 | [10] 0.0865 | [11] -0.0355 | [12] 0.14
active: [3] -0.101

O=S(=O)(NCCNC/C=C/c1ccc(Br)cc1)c1cccc2cnccc12
inactive: [5] 0.026 | [6] 0.000211 | [1] 0.096 | [2] 0.0474 | [7] 0.108 | [8] 0.000615 | [3] 0.0846 | [4] -0.0121 | [9] 0.194 | [10] 0.0705 | [11] 0.00409 | [12] 0.217

C[C@@H]1CC[C@@]2(OC1)O[C@H]1C[C@H]3[C@@H]4CC[C@@H]5C[C@@H](O)CC[C@]5(C)[C@H]4CC[C@]3(C)[C@H]1[C@@H]2C
inactive: [1] 0.0641 | [2] 0.0518 | [3] 0.077 | [4] 0.0287

CSc1nnc(-c2ccccc2)c(-c2ccccc2)n1
inactive: [1] 0.103 | [2] 0.00324 | [3] 0.0984 | [4] 0.0395

COc1cc(OC)c2c(c1)O[C@H](c1cc(OC)c(OC)c(OC)c1)[C@H](OC(=O)c1cc(OC)c(OC)c(OC)c1)C2
inactive: [1] 0.0414 | [2] 0.0159 | [3] 0.0705 | [4] -0.00627
